The structures appear in SMILES notation. Counter-ions that a name gives are not always drawn.

Results on 14 molecules are retold here after the supplement of paper PMC6897291.

This test has as its system RIVA. Description: growth inhibition by drug alone (1 - RLU/untreated control) (fraction); higher = stronger inhibition. Conditions: 100 nM; time (day): 4; 177Lu-lilotomab satetraxetan 0 ug/ml. The gist of the method:
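RIVA or U-2932 cells, untreated or pretreated 18 h with a radiolabelled anti-CD37 antibody conjugate (~600 MBq/mg; 0.5 µg/ml RIVA, 1 µg/ml U-2932), were washed and seeded at 3,000 cells/well on plates pre-printed with the Selleck Cambridge Cancer Compound library. Doses were 10/100 nM (RIVA) or 10/1,000 nM (U-2932). RealTime-Glo luminescence was read daily from day 3 after 1 h at 37°C. Growth inhibition is 1 − RLU/mean of 48 untreated no-drug wells per plate.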
Regarding `CCc1c2c(nc3ccc(OC(=O)N4CCC(N5CCCCC5)CC4)cc13)-c1cc3c(c(=O)n1C2)COC(=O)[C@]3(O)CC` [Irinotecan HCl Trihydrate (Campto)], the “growth inhibition by drug alone” value was -0.163.
In the case of `S=C(NCc1ccc2c(c1)OCO2)N1CCN(c2ncnc3c2oc2ccccc23)CC1` [Amuvatinib (MP-470)] it was 0.0617; in that of `COc1ccc2c3n(c(=NC(=O)c4cccnc4)nc2c1OC)CCN3`, 0.0435; in that of `C#Cc1cccc(Nc2ncnc3cc(OCCOC)c(OCCOC)cc23)c1` [Erlotinib HCl], 0.642.
In the case of `Cc1ccc(-c2cc(C(F)(F)F)nn2-c2ccc(S(N)(=O)=O)cc2)cc1` [Celecoxib] it was -0.119.
In the case of `N#CC[C@H](C1CCCC1)n1cc(-c2ncnc3[nH]ccc23)cn1`, the “growth inhibition by drug alone” value is -0.098.
As to `CCc1cncnc1N1CCN(Cc2nc3ccc(C(F)(F)F)cc3[nH]2)CC1`, the “growth inhibition by drug alone” value is -0.0865.
In the case of `CCN(CC)C(=S)SSC(=S)N(CC)CC` [Disulfiram (Antabuse)] it was -0.194; in that of `CC(C)[C@H](C(=O)Nc1ccc(C(=O)NO)cc1)c1ccccc1`, 0.907.
Take `CC(=O)O[C@]1(C(C)=O)CC[C@H]2[C@@H]3C=C(C)C4=CC(=O)CC[C@]4(C)[C@H]3CC[C@@]21C` [Megestrol Acetate]: the “growth inhibition by drug alone” value was found to be 0.023.
As to `COc1cc2ncnc(Nc3cccc(Br)c3)c2cc1OC`, the “growth inhibition by drug alone” value was -0.0578.
Consider `N#Cc1ccc(C(c2ccc(C#N)cc2)n2cncn2)cc1` [Letrozole], for which the “growth inhibition by drug alone” value was -0.169.
The figure for `CC(=O)c1c(C)c2cnc(Nc3ccc(N4CCNCC4)cn3)nc2n(C2CCCC2)c1=O` is -0.13; for `COc1cccc2c1C(=O)c1c(O)c3c(c(O)c1C2=O)C[C@@](O)(C(=O)CO)C[C@@H]3O[C@H]1C[C@H](N)[C@H](O)[C@H](C)O1` [Doxorubicin (Adriamycin)] it is 0.794.
